Reference: PubChem BioAssay AID492998 (Southern Research Specialized Biocontainment Screening …, 2010)
The campaign covered roughly 2,300 compounds. About 550 (24%) were called active. The rule behind the calls is not given here. The list is a sample of the results. A call without a number means that no potency is given here. Potency and affinity values are given separately.

Assay: Vero E6 cell cytotoxicity, dose response, cytotoxicity control for non-replicating M. tuberculosis project, secondary assay (AID 492998)
Settings: series mostly up to 20 µM

SMILES	outcome
COc1c[nH]n(C2CCCCC2)c(=O)c1=O	inactive
CCCN(Cc1nnc(-c2ccccc2Cl)o1)C(=O)c1cc([N+](=O)[O-])cc([N+](=O)[O-])c1	inactive
Cc1ccc(NC(=O)COc2ccc3c(c2)CCC3)nc1	inactive
COc1ccc(CNC(=O)c2cc3cccc(O)c3oc2=N)cc1	inactive
CCc1ccc(N2NC(=O)/C(=C/C=C/c3ccco3)C2=O)cc1	inactive
O=C(COc1cccc2ccccc12)Nc1nc2ccccc2[nH]1	inactive
CC1Cc2cc(/C=C3/SC(=S)NC3=O)ccc2O1 (configuration not stated)	inactive
c1ccc(-c2nc(NCCCn3ccnc3)c3ccccc3n2)cc1	inactive
Cc1cccc2cc(C#N)c(NCCCn3ccnc3)nc12	inactive
O=C(COC(=O)CCc1c[nH]c2ccccc12)Nc1cc([N+](=O)[O-])ccc1Cl	inactive
Cc1nnc(N/N=C/c2cccc(OCc3ccc(Cl)c(Cl)c3)c2)n1N	inactive
CCCCCCC1CC(C)(C(=O)CNc2nncs2)OC1=O (configuration not stated)	inactive
CCCn1nnc(NC(=O)COc2ccc(CC)cc2)n1	inactive
CNC(=O)c1[nH]cnc1C(=O)Nc1ccc(Cl)cc1	inactive
Cc1nc(C(=O)Nc2ccccc2)sc1C(=O)Nc1ccccc1	inactive
Nc1nnc(Sc2ncccc2[N+](=O)[O-])s1	inactive
CC(C)OC(=O)C(C)Oc1ccc(C(=O)NCCc2ccccc2)cc1 (configuration not stated)	inactive
CC(=O)c1cc2c(ccc3ccccc32)oc1=O	inactive
Cn1cccc1/C=C1/C(=O)NC(=S)N(Cc2ccc(F)cc2)C1=O	inactive
Cc1ccc(/C=C2/C(=O)NC(=O)N(CCc3ccc(F)cc3)C2=O)s1	inactive
O=C1CC(N2CCSCC2)C(=O)N1CCc1ccccc1 (configuration not stated)	inactive
CCCCSc1nnc(-c2cc(Br)ccc2N)c(=O)[nH]1	inactive
O=C(NCCc1cccc(Cl)c1)c1cc2ccccc2oc1=O	inactive
Cc1ccc(-c2ccc(/C=N/NC(=O)CN3CCCC3)o2)cc1Cl	inactive

SMILES	outcome
O=C(N/N=C/c1ccccn1)c1cc([N+](=O)[O-])cc([N+](=O)[O-])c1	inactive
COc1ccccc1OCCNC(=O)c1cc([N+](=O)[O-])cc([N+](=O)[O-])c1	inactive
COC(=O)C1=C(C)N(CC2CC2)C(=NCc2cccc(Cl)c2)N[C@H]1c1ccccc1	inactive
O=C(COc1ccc(Br)cc1)N/N=C1/SCC(=O)N1Cc1ccccc1	inactive
CC(=O)c1c(O)cc(=O)n(-c2ccccc2)c1-c1ccc(C)cc1	inactive
CN(C)CCC(=O)N1c2ccccc2Sc2ccc(Cl)cc21	inactive
CCOC(=O)c1ccc(NC(=O)NS(=O)(=O)c2ccc(C)cc2)cc1	inactive
O=C(OCCCCN1C(=O)c2ccccc2C1=O)c1ccc(Br)o1	inactive
O=C(CCS(=O)(=O)c1ccccc1)Nc1nnc(-c2ccco2)o1	inactive
CC(C)Cc1nnc(NC(=O)CCS(=O)(=O)c2ccc(Cl)cc2)s1	inactive
COc1ccc(C2(O)CCN(CC(=O)Nc3nc(-c4ccccc4)cs3)CC2)cc1	inactive
O=C(COc1ccc2ccccc2c1)Nc1nccs1	inactive
Cc1cccc(NC(=O)COC(=O)CCc2c[nH]c3ccccc23)c1C	inactive
O=C(COC(=O)COc1ccc(Nc2ccccc2)cc1)NCc1ccco1	inactive
Cc1cc2n(n1)SC(Nc1ccccc1)N2 (configuration not stated)	inactive
CCOc1ccc(C(=O)Nc2nc3ccccc3[nH]2)cc1OCC	inactive
c1ccc2[nH]c(NC3=NCCC3)nc2c1	inactive
O=C(Nc1nc2ccccc2[nH]1)c1ccc(F)cc1	inactive
Nc1ccc(C(=O)N/N=C\C=C\c2ccc([N+](=O)[O-])cc2)cc1	inactive
CCCOC(=O)c1cc(-c2ccc(C=O)o2)ccc1Cl	inactive
CCCCCCCCCCn1cc(C(C)=O)c(=O)[nH]c1=O	inactive
CCC(CC)COC(=O)C(C#N)c1nc2ccccc2nc1N1CCN(CC)CC1 (configuration not stated)	inactive
CC(CCc1ccccc1)NC(=O)COC(=O)c1cccs1 (configuration not stated)	inactive
COc1ccc(N2C(=O)NC(=O)/C(=C/c3ccc([N+](=O)[O-])s3)C2=O)cc1	inactive

SMILES	outcome
O=C(NCCC1=CCCCC1)c1ccc(Br)o1	inactive
Cc1n[nH]c(=S)n1/N=C/c1ccc(OCc2ccc(Cl)cc2Cl)cc1	inactive
Cc1cc(-c2c(C)[nH]n(-c3ccccc3)c2=O)n[nH]1	inactive
O=C1CC(N2CCC(C(=O)N3CCCCC3)CC2)C(=O)N1 (configuration not stated)	inactive
CCC(=O)c1ccc(OCc2ccc(C(=O)OC)cc2)cc1	inactive
CCOC(=O)C1=C(c2ccccc2)NC(N)=NC1c1ccc(OCc2ccc(Cl)cc2)c(OC)c1 (configuration not stated)	inactive
CCOC(=O)C(=O)NC12CC3CC(CC(C3)C1)C2	inactive
COC(=O)c1cc(-c2ccc(OC)cc2)on1	inactive
O=C1OC(/C=C/c2ccccc2)=NC/1=C\c1cccnc1	inactive
CCC1CCC(c2nnc(-c3ccc([N+](=O)[O-])cc3)o2)CC1 (configuration not stated)	inactive
O=c1c2c([N+](=O)[O-])cc([N+](=O)[O-])cc2nc2ccccn12	inactive
O=C(OCc1cccc([N+](=O)[O-])c1)c1ccc2ccccc2n1	inactive
CCCNC(=O)COC(=O)c1cc2c(=O)n3ccccc3nc2s1	inactive
CN1/C(=C\C=N\NC(=O)c2cccnc2)C(C)(C)c2ccccc21	inactive
O=C(OCC(=O)N1CCc2ccccc2C1)c1cccc([N+](=O)[O-])c1	inactive
COc1cc(/C=N/NC(=O)c2ccncc2)ccc1OC(=O)c1cccc(F)c1	inactive
Clc1cccc(CNCCNCc2cccc(Cl)c2)c1	inactive
CCOC(=O)Nc1cccc(OCC(=O)Nc2ccccc2OC)c1	inactive
Clc1ccc(Cl)c(OCCCCNCc2ccccc2)c1	inactive
COc1ccc(NC(=O)COc2ccccc2)cc1Cl	inactive
Cc1ccc(NC(=O)CCSc2nnc(Cc3ccccc3)o2)cc1	inactive
O=S(=O)(c1ccc(OCC2CO2)cc1)c1ccc(OCC2CO2)cc1 (configuration not stated)	inactive
COc1ccc(CCOC(=O)c2ccc(N)c([N+](=O)[O-])c2)cc1	inactive
CCCCN1C(=O)C2(NNc3ccccc3O2)c2ccccc21 (configuration not stated)	inactive

SMILES	outcome
Cc1ccc(NC(=O)COC(=O)CCc2c[nH]c3ccccc23)cc1[N+](=O)[O-]	inactive
Cc1cc(NC(=O)c2cc([N+](=O)[O-])cc([N+](=O)[O-])c2)no1	inactive
CC(NC(=O)COc1ccc(-c2ccccc2)cc1)C1CCCO1 (configuration not stated)	inactive
COc1ccc(C(=O)NNC2=C(C(=O)C(F)(F)F)CCC2)cc1	inactive
CCCCNC(=O)COC(=O)c1cc(F)c(F)cc1Cl	inactive
COc1cc(CNC2CCCC2)cc(Cl)c1OCc1ccc(F)cc1	inactive
Clc1ccc(OCCCNCc2ccccc2)c2ccccc12	inactive
O=C(Cc1c(F)cccc1Cl)Nc1ncc([N+](=O)[O-])s1	inactive
Cc1nc(C)c(/C(O)=C/c2nc3ccccc3oc2=O)s1	inactive
Cc1cccc2c(CC(=O)O)noc12	inactive
CC(C)(C)c1cc(CN2CCC(O)CC2)cc(C(C)(C)C)c1O	inactive
Cc1ccc(-n2sc3ccccc3c2=O)cc1	inactive
Cc1ccnc(-n2sc3ccccc3c2=O)n1	inactive
Cn1c(=O)c(Oc2ccc(F)cc2)c(O)c2ccccc21	inactive
CSC1=N/C(=C\c2ccc3c(c2)OCO3)C(=O)S1	inactive
O=C(COC(=O)c1ccc(Br)o1)NCCCc1ccccc1	inactive
O=C(Nc1nnc(C2=COCCO2)o1)c1ccc(Cc2ccccc2)cc1	inactive
Cc1ccsc1C(=O)OCC(=O)Nc1nnc(-c2ccccc2)o1	inactive
O=C(NC1CCCC1)c1cc(-c2cccs2)on1	inactive
Cc1ccccc1C(=O)Nc1nnc(-c2ccco2)o1	inactive
Cc1ccc(NC(=O)CCSc2nnc(-c3ccco3)o2)cc1	inactive
O=C(Nc1ccc(Cl)cc1)C1CCCC1	inactive
O=C(O)c1ccc(-n2nc(C(F)(F)F)c3c2CCCC3)cc1	inactive
Brc1c(-c2ccc3c(c2)OCO3)nc2ncccn12	inactive

SMILES	outcome
COc1ccc(CC(=O)OCC(=O)Nc2ccc(Br)cc2)cc1	inactive
CN1CCN(/N=C/c2ccc(-c3ccc([N+](=O)[O-])cc3Cl)o2)CC1	inactive
O=C(Nc1ccc2c(c1)CCC2)c1ccc(Br)o1	inactive
COC(=O)COc1cccc(NC(=O)c2cccc(C)c2)c1	inactive
CCCCN(C)C(=O)c1cc2cc3ccc(OC)cc3nc2s1	inactive
O=C(Nc1cccc([N+](=O)[O-])c1)C1COc2ccccc2O1 (configuration not stated)	inactive
O=C(N/N=C/c1ccc(OC(=O)c2ccco2)cc1)c1ccccn1	inactive
Cc1ccc(OC(=O)CCS(=O)(=O)c2ccc(C)cc2)cc1	inactive
CC1=NN(C(=O)c2ccc(Br)cc2)C(O)(c2ccccc2)C1 (configuration not stated)	inactive
CC1(c2nnc(-c3ccc(F)cc3)o2)CC(c2cccc(Cl)c2)=NO1 (configuration not stated)	inactive
COc1cccc(COC(=O)CCNC(=O)c2ccc(Br)cc2)c1OC	inactive
CCOc1cc(-c2sc(Nc3cc(C)ccc3OC)n[n+]2-c2ccccc2)ccc1OC	inactive
CN1CCN(c2cc3c(cc2F)c(=O)c(C(=O)O)cn3CCF)CC1	inactive
Cc1ccccc1C(=O)NN1CC(C(=O)OCc2ccc(Cl)c(Cl)c2)CC1=O (configuration not stated)	inactive
CCCOC(=O)c1ccc(OC(=O)c2ccco2)cc1	inactive
COc1ccc(NC(=O)C(=O)NNC(=O)C(C)Oc2ccc(Cl)cc2Cl)cc1 (configuration not stated)	inactive
O=C(COc1ccc([N+](=O)[O-])cc1)NNC(=O)c1cccs1	inactive
COc1ccc(OCCOC(=O)c2cccs2)cc1	inactive
C/C(=N\NC(=O)c1ccco1)c1cc(Cl)sc1Cl	inactive
CCc1ccc(OCCCC(=O)NCc2ccco2)cc1	inactive
COc1ccc(OCCC(=O)OCC(=O)Nc2ccc(Br)cc2)cc1	inactive
